Hits are enriched below; roughly 2.5% of the tested compounds scored in any of these assays.
DYRK1A inh: blocks rat Dyrk1A kinase activity; inhibition, % at 12.5 µM; 310,000 compounds, 0.43% hits; ADP-Glo luminescence, NFATc1 peptide; Q63470; in the data active = inhibition above about 50%
NPR2 activator: GC-B (human) receptor activation; activation, % at 10 µM; HEK293-GC-B cells, CNP EC30, cGMP TR-FRET; 0% at EC30 CNP, 100% saturating CNP; AID 1920062; 370,000 compounds, 0.11% hits;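 active = activation at 10 µM reaching about 35% in either raw or pattern-adjusted values, limit read from the data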
GC-A act: GC-A (human) enzyme activation | P16066 | activation, % at 10 µM | 370,000 compounds, 0.14% hits | HEK293 GC-A cells, cGMP TR-FRET, EC30 ANP; 0% at EC30 ANP, 100% saturating ANP | AID 1671463; in the data active = activation above about 40%
Target sequence (P16066 whole entry, looked up): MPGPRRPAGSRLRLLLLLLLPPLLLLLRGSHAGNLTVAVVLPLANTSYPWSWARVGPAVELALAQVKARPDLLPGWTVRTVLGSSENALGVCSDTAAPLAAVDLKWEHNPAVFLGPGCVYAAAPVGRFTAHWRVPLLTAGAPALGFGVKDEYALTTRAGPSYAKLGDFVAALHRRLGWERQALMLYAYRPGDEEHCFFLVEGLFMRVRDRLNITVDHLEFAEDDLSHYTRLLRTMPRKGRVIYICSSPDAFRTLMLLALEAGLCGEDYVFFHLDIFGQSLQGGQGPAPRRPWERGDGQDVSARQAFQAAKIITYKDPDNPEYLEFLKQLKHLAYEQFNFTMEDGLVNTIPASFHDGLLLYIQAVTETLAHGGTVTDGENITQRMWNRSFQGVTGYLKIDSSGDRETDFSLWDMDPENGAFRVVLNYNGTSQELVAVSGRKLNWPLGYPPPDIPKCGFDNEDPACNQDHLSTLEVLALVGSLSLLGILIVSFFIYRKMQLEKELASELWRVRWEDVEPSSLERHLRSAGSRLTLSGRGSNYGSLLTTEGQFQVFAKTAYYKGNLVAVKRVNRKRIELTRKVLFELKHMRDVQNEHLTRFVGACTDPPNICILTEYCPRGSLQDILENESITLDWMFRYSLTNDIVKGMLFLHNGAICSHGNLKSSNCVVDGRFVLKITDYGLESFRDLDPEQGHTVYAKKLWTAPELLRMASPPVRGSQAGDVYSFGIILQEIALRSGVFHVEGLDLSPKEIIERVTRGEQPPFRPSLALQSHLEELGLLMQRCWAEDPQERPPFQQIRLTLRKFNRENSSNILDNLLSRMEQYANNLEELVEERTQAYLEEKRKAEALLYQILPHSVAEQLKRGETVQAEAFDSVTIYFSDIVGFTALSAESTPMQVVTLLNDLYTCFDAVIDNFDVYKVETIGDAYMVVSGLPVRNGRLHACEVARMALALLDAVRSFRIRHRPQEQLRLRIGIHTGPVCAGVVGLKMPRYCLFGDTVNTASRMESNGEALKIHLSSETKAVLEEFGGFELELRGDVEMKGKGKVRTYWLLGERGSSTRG
HSF1 inhib: HSF1 inhibition. NIH3T3-HGL HSE-luciferase, MG132-induced, luminescence 8 h; stronger effect = lower value. AID 2098. 300,000 compounds, 0.77% hits. activity change, negative = inhibition, % at 7.5 µM (by protocol);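 active = more than half of replicate wells show activity change below -50%, luminescence cut by over half; inconclusive = some wells, but at most half, below -50%; inactive = no replicate well below -50%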;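 note: luciferase reports HSF-1 transcriptional activity via heat shock element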
aDG glyco act: increases alpha dystroglycan glycosylation; Pro5-aDG cells, alpha-DG glycosylation AlphaScreen (IIH6); 0% Pro5, 100% B10-LARGE cell signal; activation, % at 10 µM; 360,000 compounds, 0.22% hits;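 active = activation of at least 8% versus controls, or a plate z-score of at least 8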;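 note: Pro5 are CHO cells carrying HIG-tagged alpha-DG that lacks glycosylation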
HSF1 activator: increases HSF-1 driven luciferase reporter signal; NIH3T3-HGL HSF-1 luciferase reporter, MG132, 8 h; 100% = twice DMSO control signal; activation, % at 9 µM; 300,000 compounds, 1.7% hits; AID 504408;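 active = mean replicate activation of at least 50% with a set share of replicates each reaching 50%; inconclusive = only one of those two conditions met; inactive = mean below 50% and too few replicates reaching it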
Hits are given with their value; i = inactive; ? = inconclusive; nt = not tested or not shown.

SMILES | DYRK1A inh | NPR2 activator | GC-A act | HSF1 inhib | aDG glyco act | HSF1 activator
COc1ccc(C(=O)N/C(=C\c2cccs2)c2nc3ccccc3[nH]2)cc1OC | i | i | i | -60 | i | i
Nc1ccc(C(=O)Nc2cccc(NC(=O)c3ccc(N)cc3)c2)cc1 | i | i | i | i | i | i
COC(=O)CN1C(c2ccc(OC)cc2)=Nc2ccc(Cl)cc2C1c1ccccc1 (stereo unspecified) | i | i | i | i | i | i
CCOC(=O)c1c(C)[nH]c(C)c1S(=O)(=O)N1CCCCC1 | i | i | i | i | i | 57
CCOC(=O)c1sc(NC(=O)c2ccc(C)s2)cc1C | i | i | i | i | i | 69
CC(C)c1ccc(/C=c2\sc3nc(-c4ccncc4)nn3c2=O)cc1 | i | i | 41 | i | i | i
Oc1ccccc1-c1csc(-c2ccccc2)n1 | i | i | i | i | i | 79
CCCCC(C)Sc1nc2c([nH]1)c(=S)n(C)c(=O)n2C (stereo unspecified) | i | i | i | nt | i | nt
COc1ccccc1CCC(=O)OCC(=O)Nc1cccc(S(=O)(=O)N2CCOCC2)c1 | i | i | i | -63 | i | i
COc1cccc(CNC(=O)C2CCN(S(=O)(=O)c3ccc(C)cc3)CC2)c1 | i | i | i | i | i | i
CCOc1ccc(NC(=O)c2ccco2)c([N+](=O)[O-])c1 | i | i | i | i | i | 54.4
CC(C)CN(C(=O)COC(=O)c1c2c(nc3ccccc13)CCC2)c1c(N)n(Cc2ccccc2)c(=O)[nH]c1=O | i | i | i | i | i | i
Cc1ccc(S(=O)(=O)NC(C)(C)CSc2nncn2N)cc1 | nt | i | i | -77 | i | i
O=C(Cc1ccccc1)Nc1cccc(N2C(=O)C=CC2=O)c1 | i | i | i | -62 | i | i
O=C1/C(=C\c2ccc3c(c2)OCO3)CCC/C1=C/c1ccc2c(c1)OCO2 | i | i | i | i | i | i
NC(=S)COc1ccccc1 | i | i | i | i | i | i
CCOC(=O)c1c(NC(=O)CSC(=S)N(C)C)sc(C)c1C | i | i | i | i | i | 84.8
COc1cc(NC(=O)c2ccc([N+](=O)[O-])o2)ccc1NC(=O)c1ccco1 | i | i | i | i | i | 124.9
S=C(NCc1ccccn1)Nc1cccc(Cl)c1 | i | i | i | i | i | 60
Cc1ccc2nc(-c3ccccn3)c(NC3CCCC3)n2c1 | i | i | i | i | i | i
CCOc1ccc(C2N(c3ccc(F)cc3)C(=O)C3CCCN32)cc1OC (stereo unspecified) | i | i | i | -52 | i | i
COc1ccc(NC(=O)Cc2ccsc2)c(OC)c1 | i | i | i | i | i | i
Cc1ccc(S(=O)(=O)N(CC(=O)N/N=C/c2ccco2)c2cc(Cl)cc(Cl)c2)cc1 | i | i | i | i | i | i
O=C(Nc1ncc(Cc2ccc(C(F)(F)F)cc2)s1)c1ccc(-c2cccc([N+](=O)[O-])c2)o1 | i | i | i | i | i | i
CC(C)n1nnnc1SCC(=O)N1CCOCC1 | i | i | i | i | i | i
SMILES | DYRK1A inh | NPR2 activator | GC-A act | HSF1 inhib | aDG glyco act | HSF1 activator
CCOC(=O)c1ccc(NC(=O)Oc2ccccc2)cc1 | i | i | i | -51 | i | i
CCCCn1c(NC(=O)c2ccco2)c(S(=O)(=O)c2ccc(C)cc2)c2nc3ccccc3nc21 | i | i | i | i | i | 137
Fc1ccccc1N1CCN(Cc2cc(-c3ccccc3)on2)CC1 | i | i | i | -75 | i | i
CCCn1nnnc1NCc1cccc(OC)c1OCC | i | i | i | i | i | i
Cc1cc(NC(=O)CSc2nnc(C3CC3)n2C)no1 | i | i | i | i | i | i
O=[N+]([O-])c1c(Nc2ccccc2O)cc(Cl)c2nonc12 | i | 42.4 | i | i | i | 206.6
Cc1ccc(C(=O)CSc2ncnc3ccccc23)o1 | i | i | i | i | i | i
